From PubChem BioAssay (NCI)
About 83,000 compounds went through this panel and 20% of them were active in at least one assay; those are over-represented in the sample as a whole.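 Assay: single dose, 48 h. Readout: percent growth (0 = no net growth; negative = cell death). Active: <10.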 The source made the active and inactive calls.

Legend:
Test in all cases: NCI-60 one-dose screen, 48 h (100 = growth as untreated, 0 = no growth, -100 = all killed)
Details in all cases: 10 µM unless noted
[1] = test system: T-47D breast
[2] = test system: BT-549 breast
[3] = test system: MDA-MB-435 melanoma
[4] = test system: SW-620 colon
[5] = test system: MCF7 breast
[6] = test system: HCT-116 colon
[7] = test system: HCC-2998 colon
[8] = test system: KM12 colon

Measured: growth

COc1ncnc2c(-c3ccccc3)cn(COCc3ccccc3)c12
inactive: [1] 14% | [2] 36.6% | [3] 29.7% | [4] 67.4% | [5] 48.1% | [6] 41.7% | [7] 70% | [8] 42.5%

CCN(CCNc1ccc(C)c2sc3cc(Cl)ccc3c(=O)c12)CC(C)O (stereo unspecified)
inactive: [1] 31.7% | [2] 110% | [4] 11.9% | [5] 36.7% | [8] 39.2%
active: [3] 6% | [6] 9.99% | [7] 5.33%

O=S(=O)(c1ccc(N/N=C\c2ccccc2Cl)cc1)c1ccc(N/N=C/c2ccccc2Cl)cc1
inactive: [1] 76.3% | [2] 78.6% | [3] 86.9% | [4] 87.6% | [5] 68% | [6] 80.8% | [7] 103% | [8] 69.9%

Cc1cc(C)c(S(=O)(=O)/N=c2/n(-c3ccccc3)nc3n2CCN3C2=NCCN2)c(C)c1
inactive: [1] 77.8% | [2] 73.8% | [3] 69.5% | [4] 84.8% | [5] 90.8% | [6] 55.7% | [7] 61.5% | [8] 85.4%

O=C(Oc1ccc(Cl)cc1[N+](=O)[O-])Oc1ccc(Cl)cc1[N+](=O)[O-]
inactive: [1] 115% | [2] 119% | [3] 120% | [4] 109% | [5] 103% | [6] 113% | [7] 108% | [8] 106%

O=C(Nc1ccc(Oc2ccc(F)cc2)c(Cl)c1)c1cnccn1
inactive: [1] 42.9% | [2] 100% | [4] 37% | [5] 29.7% | [6] 58.7% | [7] 76.3% | [8] 27.5%
active: [3] -2.8%

Nc1cccc2c1C(=O)c1cccc(NC(=O)c3ccccc3)c1C2=O
inactive: [1] 45.6% | [2] 24.9% | [5] 13.7% | [6] 19.9% | [8] 32.5%
active: [3] -56.4% | [4] 7.88% | [7] -10.5%

NC(=O)CC1C=CCC1 (stereo unspecified)
inactive: [1] 106% | [2] 90.1% | [3] 102% | [4] 97.3% | [5] 92.1% | [6] 105% | [7] 101% | [8] 102%

CCN(CC)CCSC(=O)C(O)(c1ccccc1)C1CCCC1 (stereo unspecified)
inactive: [1] 109% | [2] 109% | [3] 115% | [4] 102% | [5] 114% | [6] 109% | [7] 90.3% | [8] 79.4%

CC[C@@H]1NC(=O)[C@@H]2CCCCN2C(=O)[C@@H]2CCCN2C(=O)[C@@H](NC(=O)[C@H](Cc2cc(F)cc(F)c2)NC(=O)Nc2ccc(C3CC3)cc2F)[C@H](C)OC(=O)[C@@H]2C[C@@H](C)CN2C1=O
active: [1] 7.13% | [2] 5.79% | [3] 3.08% | [6] 4.17% | [7] -14.1%
inactive: [4] 27% | [5] 13.4% | [8] 17%

O=C(COc1cccc(/C=C2\Oc3ccccc3C2=O)c1)c1ccc([N+](=O)[O-])cc1
inactive: [1] 51.6% | [2] 110% | [3] 116% | [4] 113% | [5] 50.7% | [6] 92.2% | [7] 96.8% | [8] 110%

CC(C)=CC/C=C(/C)[C@H]1CC[C@]2(C)[C@@H]1CC[C@@H]1[C@@]3(C)CCC(=O)NC(C)(C)[C@@H]3CC[C@]12C
active: [1] -3.77% [100 µM] | [2] -0.884% [100 µM] | [3] -4.47% [100 µM] | [4] -58.8% [100 µM] | [5] 8.52% [100 µM] | [6] -37.4% [100 µM] | [7] 5.26% [100 µM] | [8] -56% [100 µM]

C[C@H]1[C@H](C)CC[C@]2(C(=O)O)CC[C@]3(C)C(=CC[C@@H]4[C@@]5(C)C/C(=C/c6ccco6)C(=O)C(C)(C)[C@@H]5CC[C@]43C)[C@H]12
active: [1] -14.3% [100 µM] | [2] -62.5% [100 µM] | [3] -85.1% [100 µM] | [4] -44.9% [100 µM] | [5] -74.7% [100 µM] | [6] -73% [100 µM] | [7] -81.4% [100 µM] | [8] -73.5% [100 µM]

O=C(N/N=C/c1c(Cl)cccc1Cl)c1cccc(Nc2ccnc(C(F)(F)F)c2)c1
inactive: [1] 37% | [2] 90.8% | [3] 78.9% | [4] 99% | [5] 66.1% | [6] 77.2% | [7] 89.1% | [8] 108%

COc1cc(-c2cc(-c3ccc(Nc4ncnc5cc(Cl)ccc45)cc3)nc(N3CCCCC3)n2)cc(OC)c1OC
inactive: [1] 91.3% | [2] 84% | [3] 106% | [4] 97.7% | [5] 86.6% | [6] 103% | [7] 114% | [8] 97.8%

COc1ccc(C2NC(=O)C(C#N)c3c2sc2c(F)cccc32)cc1 (stereo unspecified)
active: [3] -9.11%
inactive: [1] 80.2% | [2] 56.4% | [4] 24.4% | [5] 32.7% | [6] 37.5% | [7] 91.5% | [8] 41%

COC(=O)c1cc(O)c2c(c1C(=O)OC)C[C@H]1[C@@H]3CC=C4C[C@@H](O)CC[C@]4(C)[C@H]3CC[C@]21C
inactive: [1] 36% | [2] 32.3% | [3] 37.6% | [4] 44.9% | [5] 37.2% | [6] 22% | [7] 41.6% | [8] 36.3%

COc1ccc(/C=C/C(=C/c2c(O)[nH]c3cc(Br)ccc23)N=O)cc1
inactive: [1] 103% | [2] 106% | [3] 108% | [4] 113% | [5] 104% | [6] 99.7% | [7] 121% | [8] 97.1%

CC(C)=CCC[C@](C)(O)[C@H]1CC[C@]2(C)[C@@H]1CC[C@@H]1[C@@]3(C)CC[C@H](OC(=O)CCC(=O)O)C(C)(C)[C@@H]3CC[C@]12C
active: [3] 6.66% [100 µM] | [6] 9.66% [100 µM] | [8] -19% [100 µM]
inactive: [1] 25.7% [100 µM] | [2] 25.5% [100 µM] | [4] 12.1% [100 µM] | [5] 15.8% [100 µM] | [7] 20.5% [100 µM]

CC(=O)Nc1ccc(C=Nc2ccc3ccccc3c2)cc1
inactive: [1] 108% | [2] 102% | [3] 112% | [4] 106% | [5] 92.3% | [6] 101% | [7] 92.1% | [8] 108%

CC1(C)CC[C@]2(C(=O)O)CC[C@]3(C)C(=CC[C@@H]4[C@@]5(C)C/C(=C/c6ccco6)C(=O)C(C)(C)[C@@H]5CC[C@]43C)[C@@H]2C1
active: [1] -0.554% [100 µM] | [2] -27.2% [100 µM] | [3] -70.6% [100 µM] | [4] -32.8% [100 µM] | [5] -8.44% [100 µM] | [6] -71.8% [100 µM] | [7] -58.1% [100 µM] | [8] -65.9% [100 µM]

Cc1ccccc1OC(=O)c1cccc(Cl)c1
inactive: [1] 142% | [2] 107% | [3] 113% | [4] 101% | [5] 108% | [6] 103% | [7] 99.8% | [8] 101%

C[C@H]1[C@H](C)CC[C@]2(COC(=O)CCC(=O)O)CC[C@]3(C)C(=CC[C@@H]4[C@@]5(C)CCCNC(C)(C)[C@@H]5CC[C@]43C)[C@H]12
inactive: [1] 36.7% [100 µM] | [2] 64% [100 µM] | [3] 79.6% [100 µM] | [4] 87.7% [100 µM] | [5] 54.9% [100 µM] | [6] 40.5% [100 µM] | [7] 71.9% [100 µM] | [8] 78% [100 µM]

O=C1CN(Cc2ccc(C(=O)NO)cc2)C(=O)[C@@H](Cc2ccccc2)N1
inactive: [1] 93.2% | [2] 101% | [3] 100% | [4] 102% | [5] 96% | [6] 97.2% | [7] 109% | [8] 104%

Cc1ccc(Cn2c(O)c(N=NC(=O)c3ccc(S(N)(=O)=O)cc3)c3ccccc32)cc1
inactive: [1] 83.7% | [2] 102% | [3] 102% | [4] 100% | [5] 95% | [6] 102% | [7] 114% | [8] 106%

CCN(CC)c1ccc2cc(NC(=O)OCCNC(=O)CCNC(=O)[C@H](CC(C)C)NC(=O)C(C)(C)NC(=O)C(C)(C)NC(=O)[C@H](CC(C)C)NC(=O)CCNC(=O)C(C)(C)NC(=O)[C@H](CC(C)C)NC(=O)CCNC(=O)[C@@](C)(CC)NC(=O)[C@H](C)NC(=O)CCNC(=O)C(C)(C)NC(=O)[C@H](C)NC(=O)[C@@H]3CCCN3C(=O)[C@@](C)(CC)NC(=O)[C@H](Cc3ccccc3)NC(=O)C3CCCN3C(=O)C(C)(C)NC(=O)C3CCCN3C(=O)C(C)(C)NC(C)=O)c(=O)oc2c1 (stereo partly specified)
active: [1] -71.4% | [2] -93.3% | [3] -76.2% | [4] -77.4% | [5] -88.2% | [6] -91.2% | [7] -94.2% | [8] -98.5%

Cc1cccc(C[C@H](NC(=O)Nc2ccc(C)cc2F)C(=O)N[C@@H]2C(=O)N3C[C@H](O)C[C@H]3C(=O)N3CCN(C)C[C@H]3C(=O)N[C@@H](C)C(=O)N3C[C@H](C)C[C@H]3C(=O)O[C@H]2C)c1
inactive: [1] 25.9% | [2] 22.1% | [3] 21.8% | [4] 47.6% | [5] 26.7% | [6] 14.8% | [7] 35.7% | [8] 43.7%
